# Source: PubChem (National Center for Advancing Translational Sciences (NCATS))
# D2 antag – antagonizes the human D2 dopamine receptor. P14416. HEK293 TREx D2 cells, calcium flux, dopamine EC80. inhibition, % at 10 µM. hit rate 2% among 340,000. AID 485344; in the data active means inhibition above about 30%; inactive means below that, where a call was filed; further: 0% is about no effect
# Target sequence (P14416 whole entry, looked up): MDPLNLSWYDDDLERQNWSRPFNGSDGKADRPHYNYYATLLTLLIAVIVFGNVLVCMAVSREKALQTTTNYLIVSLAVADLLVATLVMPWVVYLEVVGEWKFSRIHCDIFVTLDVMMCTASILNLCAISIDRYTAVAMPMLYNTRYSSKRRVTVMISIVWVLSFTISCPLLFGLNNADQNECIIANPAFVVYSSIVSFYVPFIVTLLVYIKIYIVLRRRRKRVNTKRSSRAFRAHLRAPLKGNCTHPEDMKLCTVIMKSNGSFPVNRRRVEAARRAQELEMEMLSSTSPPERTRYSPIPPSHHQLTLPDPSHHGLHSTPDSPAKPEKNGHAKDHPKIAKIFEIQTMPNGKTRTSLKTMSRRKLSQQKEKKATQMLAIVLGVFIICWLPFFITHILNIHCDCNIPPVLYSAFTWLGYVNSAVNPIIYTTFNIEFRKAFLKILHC
#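 Overnight-induced (tetracycline, 30 C) HEK293 T-REx cells carrying force-coupled D2 receive a no-wash calcium dye, then compound, then EC80 dopamine at 180 s; signals are read kinetically throughout.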
# D2 PAM-1 – potentiates the human D2 dopamine receptor allosterically; P14416; DiscoveRx D2 beta-arrestin cells, luminescence, 90 min; 100% = 57 uM dopamine signal; potentiation, % (no concentration beside the values); hit rate 0.23% among 360,000; in the data active means potentiation above about 50%; inconclusive means mostly about 30% to 49%
#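 PathHunter D2 cells, attached overnight at 37 deg C, received compound in DMSO plus dopamine at EC20 (50 nM final) for 90 min at 37 deg C. Beta-arrestin recruitment was read as luminescence after 1 h with detection reagent at ambient temperature.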
# D2 ag-1 – agonists of human D2 dopamine receptor (beta-arrestin); P14416; DiscoveRx PathHunter D2 beta-arrestin, luminescence, 90 min; 100% = 57 uM dopamine signal; activation, % (test concentration not listed); hit rate 0.084% among 360,000; in the data active means activation above about 40%; inconclusive means between about 15% and that limit
#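 DiscoveRx PathHunter D2 beta-arrestin cells (2,100/well) attached overnight, then compound-stimulated 90 min at 37 C in HBSS/10 mM HEPES/0.1% Tween-20 buffer; beta-galactosidase complementation read by luminescence after 1 h at ambient temperature. Dopamine 57 uM final (EC100) as control.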
# D2 ag-2 – D2 dopamine receptor (human) agonism. P14416. HEK293 T-REx D2 cells, calcium flux agonist mode. activation, % at 2 µM. hit rate 0.53% among 340,000;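 active means activation over 3 SD above normal in the single-dose calcium agonist read, cut at about 30% in these data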; further: 0% is about no effect
#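 Agonism scored from kinetic calcium signal (1 read/sec, 180 s) following compound pin transfer, after a 10 s baseline. Cells: HEK293 Trex line expressing inducible D2 receptor coupled to calcium, dye-loaded after overnight culture at 30 C.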
# D2 PAM-2 – positively modulates the human D2 dopamine receptor allosterically; hit rate 0.34% among 340,000; HEK293 T-REx D2, calcium flux, EC20 dopamine potentiation; potentiation, % at 10 µM;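 active means potentiation over 3 SD above the plate norm, cut at about 30% in these data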; further: 0% is about no effect
#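 Potentiation of an EC20 dopamine calcium response measured kinetically over 180 s, after a preceding 180 s compound-only read flagging agonists. Cells: inducible Hek293 Trex D2 line, 4000/well, cultured overnight at 30 C before dye loading.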
# * marks the source's active call; other numbers are inactive results; u = inconclusive; x = no result shown; ! = repeats disagree. In the library only some 2.4% were active in any assay of this set; here they are far more common.
SMILES,D2 antag,D2 PAM-1,D2 ag-1,D2 ag-2,D2 PAM-2
Cc1ccc(Nc2c([N+](=O)[O-])c(=O)oc3ccccc23)cc1,31*,-18,-7,1,-9
Cc1cccc(NC(=S)N(CCCN2CCOCC2)C(C)c2cc3ccccc3o2)c1 (stereo not drawn),35*,-17,-7,0,-10
Oc1c(C(c2ccccc2F)N2CCN(c3ccccc3F)CC2)sc2nc(-c3ccco3)nn12 (stereo not drawn),x,x,x,1,1
Oc1sc(C=Nc2ccc(F)cc2)c2ccccc12,-9,u,-1,-1,6
CCOC(=O)C1CCCN(C/C=C/c2ccccc2)C1 (stereo not drawn),30*,-24,5,5,-21
CCCCN1C[C@H](CO)Oc2cccc(F)c2S1(=O)=O,x,-5,0,x,x
Cc1ccc(/C(N)=N/OC(=O)c2ccc3c(c2)OCO3)cc1,0,27,6,0,0
N/C(Cc1ccc([N+](=O)[O-])cc1)=N\OC(=O)c1ccc2ccccc2c1,-5,143*,u,1,-2
COc1cc(C(=O)NC2CCCc3ccccc32)cc(OC)c1C (stereo not drawn),55*,-4,1,-3,x
C=CCn1c(-c2csc(-c3ccccc3)n2)n[nH]c1=S,-27,-15,-4,0,48*
CCCCCCOC(=O)C(C#N)c1nc2ccccc2nc1N1CCCCC1 (stereo not drawn),-11,-7,-1,-2,35*
COc1ccccc1C/C(N)=N/OC(=O)c1cccc([N+](=O)[O-])c1,4,70*,u,-1,3
COc1cccc(C(NC(C)=O)c2nc(-c3ccccc3C)cs2)c1 (stereo not drawn),x,-3,78*,x,x
CCOC(=O)C1=C(CSc2nc(-c3ccncc3)ccc2C#N)OC(N)=C(C#N)C1c1ccc(OC)cc1 (stereo not drawn),17,18,6,0,0
CCOc1cc(CNS(=O)(=O)c2ccc3c(c2)C(C)(C)C(=O)N3)cc(OCC)c1OCC,x,x,x,0,4
CN1CCN(C(=O)C2CCN(c3ncnc4c3nc3n4CCCCC3)CC2)CC1,-2,-8,-1,0,7
O=C(COC(=O)/C=C/c1ccc(OC(F)F)cc1)NC(=O)NC1CCCCC1,x,-3,-1,x,x
O=C(Nc1ccccc1)N1CCc2ccccc21,-12,-7,-3,0,-11
O=C(CC1S/C(=N/N=C/c2cccs2)NC1=O)Nc1ccc(Cl)cc1 (stereo not drawn),44*,4,-3,1,11
CCCOc1ccc(NC(=O)CC2C(=O)N(CC)C(=S)N2CCCN2CCN(Cc3ccccc3)CC2)cc1 (stereo not drawn),33*,-16,u,0,x
CCOC(=O)c1sc2nc(CSc3ccccc3)nc(N3CCCN(C)CC3)c2c1C,53*,-1,-1,0,-27
COC(=O)c1c(C)sc(-c2c(-c3ccc4c(c3)OCCO4)[nH]c3c2c(=O)[nH]c(=O)n3C)c1O,x,x,x,7,11
CCOC(=O)N1CCN(C2OC(=O)c3ccccc32)CC1 (stereo not drawn),-3,-13,0,1,14
COCC1CCN(Cc2cn(-c3ccccc3F)nc2-c2cc(C)sc2C)CC1,73*,-10,-7,-1,-17
CC(C)NC(=O)C1(C)CCN1C(=O)c1ccc(F)c(Cl)c1 (stereo not drawn),x,-11,-4,x,x
SMILES,D2 antag,D2 PAM-1,D2 ag-1,D2 ag-2,D2 PAM-2
CCn1ccc2cc(S(=O)(=O)N3CCC(C(=O)NCCOC)CC3)ccc21,x,x,x,0,x
Cc1ccc(CSc2nnc(-n3c(=O)c(C#N)cc4c(=O)n5cc(C)ccc5nc43)s2)cc1,x,x,x,0,-2
Cc1ccc(N2C(=O)C3C4C=CC(C4)C3C2=O)cc1 (stereo not drawn),0,-4,-3,1,51*
Fc1cccc(-c2nc(-c3ccncc3)no2)c1,x,x,x,0,-5
N#CC1=C(N)NC(SCc2ccc(Br)cc2)=C(C#N)C12CCCCC2,x,-4,4,x,x
CN(C)c1nc(Oc2ccc(=O)[nH]n2)nc(N2CCCCC2)n1,31*,-6,-1,0,-19
CCOc1ccccc1N1CCN(Cc2cnc(-c3ccccc3)[nH]2)CC1,78*,-6,2,0,-24
CS(=O)(=O)N1CCC(C(=O)Nc2ccc(OCc3ccccc3)cc2)CC1,45*,-1,-1,1,8
O=C(/C=C/Nc1ccc(F)cc1)c1ccc(Oc2ncccn2)cc1,34*,-8,-3,0,2
COc1ccccc1N1CCN(Cc2cn[nH]c2-c2ccc(F)cc2)CC1,82*,-34,5,6,-27
Cc1ccc[n+](CC(=O)Nc2cccc([N+](=O)[O-])c2)c1,32*,-14,-9,-1,-27
Cc1cc(/C=N/O)c(C)n1-c1ccc(Br)cc1,38*,-7,-3,-1,-1
COc1cc(/C=C2/C(=O)CNC2=O)ccc1O,3,-1,-1,37*,-18
N/C(Cc1ccc([N+](=O)[O-])cc1)=N\OC(=O)C(c1ccccc1)c1ccccc1,12,89*,12,0,-5
Cc1c(C(=O)NCCc2ccc(S(N)(=O)=O)cc2)cccc1[N+](=O)[O-],-5,-2,0,1,22
COc1ccc(CCN2C(=O)c3[nH]nc(-c4ccccc4O)c3C2c2cccc(OC)c2)cc1 (stereo not drawn),x,x,x,-1,1
CC1CN(C(=O)/C(C#N)=C2\N=C(NC(=O)c3ccccc3Cl)c3ccccc32)CC(C)O1 (stereo not drawn),59*,x,x,0,2
CC(=O)Nc1nc(N)n(-c2ccccc2)n1,8,-1,-2,0,-13
COc1ccc(NC(=O)c2ccc(NC(=O)CN3CCN(c4ccc(O)cc4)CC3)cc2)cc1,x,23,124*,x,x
O=C(O)c1n[nH]c2c1CCCC2,57*,-2,-3,0,14
CCCCc1c(O)nc(N2CCN(Cc3ccccc3)CC2)[nH]c1=O,x,-6,0,x,x
CC(=O)N1CCC2(CC1)C/C(=N\NC(=S)Nc1ccc(C)cc1)c1cc(O)ccc1O2,0,-15,-3,0,7
CC1CC1c1ccc(/C=C(\C#N)C(=O)Nc2ccc(Cl)cc2)o1 (stereo not drawn),76*,-35,-3,0,-25
COc1ccccc1C/C(N)=N/OC(=O)c1ccc(C)c([N+](=O)[O-])c1,x,145*,u,x,16
